Results: PubChem BioAssay (NCI)
This is part of a sample that, as a whole, favours compounds with a hit. Of some 83,000 tested, about 20% had one in any assay.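 Percent growth is the endpoint: 0 to 100 indicates growth inhibition (40 means 60% inhibition), 0 means no net growth, and negative values indicate cell death.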 The source made the active and inactive calls. The calls were made as follows: active = growth percent below 10; inactive = the rest.

Columns and labels:
Assay in all cases: NCI-60 one-dose screen, 48 h (100 = growth as untreated, 0 = no growth, -100 = all killed)
Conditions in all cases: 10 µM unless noted
NCI-H23 lung = test system: NCI-H23 lung
NCI-H226 lung = test system: NCI-H226 lung
NCI-H322M lung = test system: NCI-H322M lung
HOP-62 NSCLC = test system: HOP-62 NSCLC
NCI-H460 lung = test system: NCI-H460 lung
HOP-92 NSCLC = test system: HOP-92 NSCLC
NCI-H522 lung = test system: NCI-H522 lung
A549/ATCC NSCLC = test system: A549/ATCC NSCLC
786-0 renal = test system: 786-0 renal
COLO 205 colon = test system: COLO 205 colon
DU-145 prostate = test system: DU-145 prostate
K-562 leukemia = test system: K-562 leukemia
MALME-3M melanoma = test system: MALME-3M melanoma
MDA-MB-231 breast = test system: MDA-MB-231 breast
RXF 393 renal = test system: RXF 393 renal
SF-268 CNS = test system: SF-268 CNS
SF-295 CNS = test system: SF-295 CNS
SF-539 CNS = test system: SF-539 CNS
UACC-257 melanoma = test system: UACC-257 melanoma
M14 melanoma = test system: M14 melanoma

Measured: growth

O=C(O)C1C(C(=O)O)C2(Cl)C(Cl)=C(Cl)C1(Cl)C2(Cl)Cl.[Hg] (centres undefined)
inactive: NCI-H23 lung 90.7% | NCI-H226 lung 106% | NCI-H322M lung 107% | HOP-62 NSCLC 103% | NCI-H460 lung 98.8% | HOP-92 NSCLC 127% | A549/ATCC NSCLC 85% | 786-0 renal 88% | COLO 205 colon 103% | DU-145 prostate 96.7% | K-562 leukemia 15.1% | MALME-3M melanoma 69.5% | MDA-MB-231 breast 86.4% | RXF 393 renal 123% | SF-268 CNS 97.5% | SF-295 CNS 95.2% | SF-539 CNS 102% | UACC-257 melanoma 74.7% | M14 melanoma 80.2%
active: NCI-H522 lung -50.2%

COC(=O)[C@@H](C)C[C@H](Cc1ccccc1)NC(=O)c1csc([C@@H](C[C@H](C(C)C)N(C)C(=O)[C@@H](NC(=O)[C@H]2CCCCN2C)c2ccc(F)cc2)OC(C)=O)n1
active: HOP-62 NSCLC 3.87% | NCI-H460 lung 3.62% | HOP-92 NSCLC 4.81% | NCI-H522 lung -2.85% | COLO 205 colon -53.8% | DU-145 prostate 6.65% | K-562 leukemia 2.45% | MDA-MB-231 breast -9.8% | SF-295 CNS 3.25% | SF-539 CNS -17.9% | M14 melanoma -6.9%
inactive: NCI-H23 lung 25.6% | NCI-H226 lung 29.4% | NCI-H322M lung 37.4% | A549/ATCC NSCLC 13.9% | 786-0 renal 15.7% | MALME-3M melanoma 65.8% | RXF 393 renal 74.7% | SF-268 CNS 13.2% | UACC-257 melanoma 53.2%

COC(=O)[C@@H](C)C[C@H](Cc1ccccc1)NC(=O)c1csc([C@@H](C[C@H](C(C)C)N(C)C(=O)C2(NC(=O)[C@H]3CCCCN3C)CC2)OC(C)=O)n1
inactive: NCI-H23 lung 15.7% | NCI-H226 lung 50.8% | NCI-H322M lung 44.8% | A549/ATCC NSCLC 11.7% | 786-0 renal 17.6% | MALME-3M melanoma 73.3% | MDA-MB-231 breast 13.4% | RXF 393 renal 77.5% | SF-268 CNS 17.5% | UACC-257 melanoma 56%
active: HOP-62 NSCLC 9.05% | NCI-H460 lung 3.12% | HOP-92 NSCLC -3.99% | NCI-H522 lung 1.55% | COLO 205 colon -55% | DU-145 prostate 7.25% | K-562 leukemia 3.8% | SF-295 CNS 4.29% | SF-539 CNS -10.4% | M14 melanoma 0.0884%

O=C(c1ccccc1O)c1[nH]c(Cl)c(Cl)c1-n1c(C(=O)c2ccccc2O)cc(Cl)c1Cl
active: NCI-H23 lung -10.6% | NCI-H226 lung -1.5% | NCI-H322M lung -0.432% | HOP-62 NSCLC -9.18% | NCI-H460 lung 0.792% | HOP-92 NSCLC -37.6% | NCI-H522 lung -17.9% | A549/ATCC NSCLC 3.18% | 786-0 renal -9.15% | COLO 205 colon -95.7% | K-562 leukemia 6.74% | MALME-3M melanoma -25.5% | MDA-MB-231 breast -31.7% | RXF 393 renal -19.4% | SF-268 CNS 4.86% | SF-295 CNS -25.5% | SF-539 CNS 7.94% | UACC-257 melanoma -24.9% | M14 melanoma -0.41%
inactive: DU-145 prostate 19.2%

CC(C)(C)C(=O)OCOP(=O)(OCOC(=O)C(C)(C)C)C1CCCN(O)C1=O (centres undefined)
active: NCI-H23 lung -13.4% | NCI-H226 lung -1.39% | NCI-H460 lung 1.85% | HOP-92 NSCLC 7.23% | NCI-H522 lung -7.58% | COLO 205 colon -16.8% | K-562 leukemia 8.42% | MDA-MB-231 breast 5.67% | RXF 393 renal -9.35% | SF-268 CNS 4.35%
inactive: NCI-H322M lung 14.7% | HOP-62 NSCLC 18.2% | A549/ATCC NSCLC 10.8% | 786-0 renal 12.4% | DU-145 prostate 20% | MALME-3M melanoma 12.3% | SF-295 CNS 54% | SF-539 CNS 27.4% | UACC-257 melanoma 18.9% | M14 melanoma 26.6%

CCOC(=O)[C@@H](C)C[C@H](Cc1ccccc1)NC(=O)c1csc([C@@H](C[C@H](C(C)C)N(C)C(=O)CNC(=O)[C@H]2CCCCN2C)OC(C)=O)n1
inactive: NCI-H23 lung 31.7% | NCI-H226 lung 69.9% | NCI-H322M lung 44.7% | HOP-62 NSCLC 23.5% | HOP-92 NSCLC 47.5% | A549/ATCC NSCLC 16.4% | 786-0 renal 19.8% | MALME-3M melanoma 76.1% | MDA-MB-231 breast 14.5% | SF-268 CNS 46.6% | UACC-257 melanoma 58.7%
active: NCI-H460 lung 5.98% | NCI-H522 lung -12.8% | COLO 205 colon -11.6% | DU-145 prostate 9.26% | K-562 leukemia 6.73% | RXF 393 renal -13.8% | SF-295 CNS 5.3% | SF-539 CNS -8.42% | M14 melanoma -20.9%

Brc1ccc2c(c1)c(-c1nc(-c3c[nH]c4ncccc34)cs1)cn2CCN1CCOCC1
inactive: NCI-H23 lung 71.8% | NCI-H226 lung 60.2% | NCI-H322M lung 72.1% | HOP-62 NSCLC 60.4% | NCI-H460 lung 63.2% | HOP-92 NSCLC 52.2% | NCI-H522 lung 76.1% | A549/ATCC NSCLC 61.7% | 786-0 renal 67.5% | COLO 205 colon 64.3% | DU-145 prostate 86.5% | K-562 leukemia 24.3% | MALME-3M melanoma 88.5% | MDA-MB-231 breast 53.3% | RXF 393 renal 74.6% | SF-268 CNS 65.4% | SF-295 CNS 74.4% | SF-539 CNS 61% | UACC-257 melanoma 99.7% | M14 melanoma 63.8%

COC1OC(CO)C(O)C(O)[CH]1[Hg][O]C(C)=O (centres undefined)
inactive: NCI-H23 lung 94.2% | NCI-H226 lung 100% | NCI-H322M lung 91.7% | HOP-62 NSCLC 102% | NCI-H460 lung 94.9% | HOP-92 NSCLC 123% | A549/ATCC NSCLC 94.9% | 786-0 renal 106% | COLO 205 colon 98% | DU-145 prostate 96.3% | K-562 leukemia 27.3% | MALME-3M melanoma 76.4% | MDA-MB-231 breast 81.9% | RXF 393 renal 110% | SF-268 CNS 97.6% | SF-295 CNS 102% | SF-539 CNS 106% | M14 melanoma 93.7%
active: NCI-H522 lung -42.7%
